Data reported in the supplement of paper PMC6555819.

Assays:
Test in all cases: PBM binding z-score (relative to random genomic background probes); higher = stronger binding; sequences stand for … in GC…GCGATTGACAGCGTAGAATGAAGG
[1] = test system: FXR:RXRa (NR concentration 270 nM, RXRa partner concentration 90 nM)
How it was run: (§1)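 Binding z-scores take random background probes as their reference. They come from custom Agilent 4×180K protein-binding microarrays incubated 1 h with ligand-free nuclear receptor dimers, with antibodies against each partner (one per run) detecting binding. Scanned fluorescence was regression-normalized.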

[2] = test system: LXRa:RXRa (NR concentration 270 nM, RXRa partner concentration 90 nM)
How it was run: as §1

[3] = test system: LXRa homodimer (NR concentration 270 nM)
How it was run: as §1

[4] = test system: LXRb:RXRa (NR concentration 270 nM, RXRa partner concentration 90 nM)
How it was run: as §1

[5] = test system: LXRb homodimer (NR concentration 270 nM)
How it was run: as §1

[6] = test system: PPARa:RXRa (NR concentration 270 nM, RXRa partner concentration 90 nM)
How it was run: as §1

[7] = test system: PPARg:RXRa (NR concentration 180 nM, RXRa partner concentration 90 nM)
How it was run: as §1

[8] = test system: PPARg:RXRa 270nM:90nM, anti-RXR (NR concentration 270 nM, RXRa partner concentration 90 nM)
How it was run: as §1

[9] = test system: PPARg:RXRa 30nM:10nM, anti-RXR (NR concentration 30 nM, RXRa partner concentration 10 nM)
How it was run: as §1

[10] = test system: PPARg:RXRa 90nM:30nM, anti-RXR (NR concentration 90 nM, RXRa partner concentration 30 nM)
How it was run: as §1

Row | Sequence | PBM binding z-score [1] | PBM binding z-score [2] | PBM binding z-score [3] | PBM binding z-score [4] | PBM binding z-score [5] | PBM binding z-score [6] | PBM binding z-score [7] | PBM binding z-score [8] | PBM binding z-score [9] | PBM binding z-score [10]
1 | CCGACTGGGGCAAGGTTATCATAACGCACAGCCA | 0.246 | 0.372 | -0.203 | 0.586 | -1.17 | 1.56 | 2.69 | 3.04 | 0.861 | 2.36
2 | TCTTGTAGATCCAGCAGGTTAAGAAAGCCTGAGT | 0.108 | 0.186 | -0.293 | 0.284 | -0.208 | 0.342 | -0.483 | 1.03 | 2.62 | 1.84
3 | CTACCAAGGTGCACAAGGTCGTTGATTACTATTC | 0.933 | 1.22 | 0.723 | 1.74 | -0.173 | 1.69 | 0.548 | 0.538 | -0.186 | 0.246
4 | CAAACAGGGTCAGCTAGGCCAGAGTAGGGACGGC | 4.65 | 2.73 | -0.316 | 2.21 | 0.0212 | 4.47 | 3.5 | 3.57 | 0.838 | 2.35
5 | AAAATGAGGTTATACGTAGATCAGGGAAGAAAGT | 2.34 | 2.36 | 0.225 | 1.87 | 0.19 | 3.52 | 2.69 | 2.4 | 1.33 | 1.9
6 | GGAACGAGGGCAAGTTGAAAGCAGAGTTTGATGG | 0.833 | 0.231 | -0.173 | 0.237 | -0.789 | 1.94 | 1.02 | 1.12 | 0.000931 | 0.87
7 | TCGAGTAGGTTAGGGGCATTCGGAATGGCGTCGA | 0.123 | 0.347 | -0.32 | 0.736 | -0.712 | 1.06 | 0.477 | 2.22 | 1.15 | 1.51
8 | ATATGTCGGTTAGCTGGGGTCATTCAGACTAGGC | 3.68 | 4.3 | 2.96 | 4.36 | 1.24 | 4.39 | 1.86 | 2.65 | 0.599 | 1.75
9 | GCTTACGGGTCAAAGGTTATATCATGAATAGAAT | 7.77 | 6.12 | 1.25 | 5.78 | 1.03 | 6.94 | 11.4 | 9.51 | 10.9 | 11.1
10 | TCATATAGGTAAATGCTTGGTGAAAGTCCGATCT | 0.688 | 0.994 | 0.23 | 0.824 | -0.0277 | 1.12 | 0.522 | 2.24 | 3.68 | 2.72
11 | ATACCTAGGTGATCGTGAGGTCGTTGATACTAAC | 1.53 | 1.12 | 0.563 | 1.35 | 0.0825 | 1.55 | 0.632 | 0.766 | 0.387 | 0.954
12 | TATACAGGCTCAAAGGCCAGAGTACGAATGTCGA | -0.0411 | 0.0342 | -0.184 | -0.265 | -0.0867 | 0.221 | 1.03 | 1.75 | 0.77 | 1.4
13 | CAAACTAGGTCACAGCGGTCAAAGTCCGTGCGTA | 5.25 | 5.23 | 5.2 | 4.06 | 0.739 | 5.65 | 8.85 | 7.4 | 5.13 | 7.02
14 | ATCGAAAGGTCGACGAGGTGAGTCTACACCGTTT | 4.73 | 3.39 | -0.244 | 2.47 | 0.381 | 4.55 | 2.93 | 3.2 | 0.846 | 1.9
15 | TCTTGTTGGTCACGGAGGTCACACACGACGGGTA | 3.76 | 3.86 | 3.29 | 3.62 | 2.2 | 4.14 | 3.58 | 4.44 | 3.5 | 4.07
16 | GCAGACAAGTGAAACGCAGGTAACTCAGGGTGGC | -0.375 | -0.79 | -0.665 | -0.901 | -1.26 | -0.28 | 0.44 | -0.661 | -0.558 | -0.468
17 | AGAATGAGGTTATACGTAGATCAGCGAAGAAAGT | 1.93 | 1.66 | -0.0526 | 1.22 | -0.284 | 3.27 | 1.91 | 1.88 | 0.445 | 1.21
18 | TCTTGTATATCAAGCAGGTTAAGAAAGCCTGAGT | 0.234 | 0.335 | 0.0276 | 0.678 | 0.189 | 0.992 | -0.217 | 1.47 | 2.86 | 1.86
19 | GCTCGGAAGACAAGGTCAGAGCTTTGTCCGTAGA | 1.01 | 1.26 | -0.528 | 0.906 | -1.34 | 1.97 | 0.0442 | 0.519 | -0.417 | 0.239

Row | Sequence | PBM binding z-score [1] | PBM binding z-score [2] | PBM binding z-score [3] | PBM binding z-score [4] | PBM binding z-score [5] | PBM binding z-score [6] | PBM binding z-score [7] | PBM binding z-score [8] | PBM binding z-score [9] | PBM binding z-score [10]
20 | CAAACTAGGTCAAGAGCTCAAAGTCCGCTTCCCG | 3.7 | 2.48 | 0.129 | 1.63 | 0.0048 | 4.61 | 7.37 | 6.8 | 4.34 | 6.56
21 | TTACCAAGGTGAAATGTCGTTGATGCACGCCTTG | 0.891 | 0.622 | -0.432 | 0.388 | -0.436 | 2.35 | 2.41 | 3.4 | 1.94 | 3.36
22 | CTACCATGGTGAACAAGGTCGTTGATTACTATTC | 0.251 | 0.452 | 0.165 | 1.23 | -0.219 | 1.07 | 0.161 | 0.378 | -0.000193 | 0.175
23 | TAGCCTAGGTCATGGGCCAGTATTCCACGCGAAC | 4.39 | 3.5 | 0.0514 | 2.3 | -0.499 | 4.12 | 3.67 | 3.49 | 1.17 | 2.47
24 | CCTCGAAGGACAGAAGGTCAGAGCTGTCCGCTTT | 1.13 | 1.56 | 0.132 | 1.28 | -0.573 | 1.83 | 0.0228 | 0.429 | -0.598 | 0.107
25 | TAGCCTAGGTCATTCTGGGGCCAGTATAGAAAGC | 4.29 | 3.66 | 0.795 | 2.94 | 1.34 | 3.37 | 1.98 | 2.19 | 0.292 | 1.44
26 | CCTGCTATGTCATGGTCAGCTAATCTACAGTATG | 0.128 | -0.0634 | -0.269 | -0.0445 | -0.226 | -0.318 | 0.0811 | -0.104 | 0.0801 | 0.346
27 | TCATATAGGTAAAGGCGAAAGTCGAACGATATGA | 0.173 | 0.402 | -0.495 | 0.229 | -0.044 | 1.3 | 1.1 | 2.52 | 3.75 | 3.23
28 | ACTATTAGTTGAGACGCGGGCAACCGATAGGTTG | -0.0666 | -0.0998 | -0.325 | -0.488 | 0.193 | -0.624 | 0.371 | -0.414 | -0.25 | -0.167
29 | ATACCATGGTGATCGTGAGGTCGTTGATACTAAC | 0.952 | 0.604 | 0.284 | 1.08 | -0.16 | 0.884 | 0.301 | -0.0472 | 0.115 | 0.0761
30 | GCTATTAGTTGAGAGGGCAACCGAATGATTCTCG | 0.249 | 0.428 | 0.355 | 0.434 | -0.23 | 1.38 | 1.03 | 2.25 | 0.553 | 1.53
31 | GTACCAAGGTGAATAGGTCGTTGAAGAGTAGGCG | 1.03 | 0.815 | 0.077 | 0.828 | -0.492 | 2.34 | 1.56 | 2.06 | 0.379 | 1.17
32 | ATCTCTAGGTAAAGATAGTTCGGTGAATGCAAAT | 0.128 | 1.18 | 0.268 | 0.0902 | 0.531 | 0.121 | 0.266 | 0.307 | 0.192 | 0.213
33 | TCGTATAGGTAAAGGTGAAAGTCGAACGATATGA | 1.05 | 1.45 | 0.11 | 1.11 | -0.167 | 2.87 | 2.34 | 3.99 | 3.45 | 3.86
34 | ATCTCTAGGTAATACTCAGTTCAGTGAAGAACGC | 0.748 | 1.03 | 1.19 | 0.468 | 1.55 | 0.541 | 0.424 | 0.567 | 0.572 | 0.52
35 | CGAACTAGGTCAGAACAGGACAGTGAAGGATGAT | 1.69 | 0.689 | -0.0376 | 0.189 | -0.174 | 2.78 | 4.94 | 4.45 | 1.53 | 3.44
36 | TCGAGTAGGTTAGGAGCATTCAGAATGGCGTCGA | -0.126 | -0.0909 | -0.756 | -0.438 | -1.39 | 0.24 | 0.0725 | 0.668 | 0.928 | 0.741
37 | TCTCGGAGGACACGCAAGGTCAGAGCTCGACATC | 1.49 | 2.26 | 1.31 | 1.58 | -0.475 | 2.1 | 0.475 | 1.39 | 2.16 | 1.64
38 | CAAACTAGGTCACGAAAGGTGAAAGTCGAATGAC | 5.43 | 5.63 | 0.891 | 4.24 | 0.569 | 6.05 | 9.57 | 7.7 | 6.24 | 7.8
